In the library only some 1.3% were active in any assay of this set; here they are far more common.
ADAM10 inh: inhibitors of human ADAM10; O14672; recombinant ADAM10, EDANS/DABCYL FRET peptide cleavage, 3 h; inhibition, % at 7 µM; actives 0.62% (n = 370,000); AID 720582;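 active = inhibition above a per-campaign cutoff equal to the mean of compounds falling between control-based bounds plus 3 SD, cut at about 20% in these data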;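 also: 0% = DMSO wells while the 100% control is not disclosed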
GC-B act: GC-B (human) receptor activation. AID 1920062. actives 0.11% (n = 370,000). activation, % at 10 µM. HEK293-GC-B cells, CNP EC30, cGMP TR-FRET; 0% at EC30 CNP, 100% saturating CNP;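 active = activation at 10 µM reaching about 35% in either raw or pattern-adjusted values, limit read from the data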
GC-A act: GC-A (human) enzyme activation | AID 1671463 | actives 0.14% (n = 370,000) | activation, % at 10 µM | HEK293 GC-A cells, cGMP TR-FRET, EC30 ANP; 0% at EC30 ANP, 100% saturating ANP; in the data active = activation above about 40%
ADAM17 inh: inhibits human ADAM17; P78536; inhibition, % at 6.95 µM; actives 0.83% (n = 370,000); recombinant ADAM17, EDANS/DABCYL FRET peptide cleavage;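 active = inhibition above the mean of compounds lying between control limits plus 3 SD, set per campaign, cut at about 8.5% in these data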;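 also: 0% = DMSO-only wells as the low control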
ADAM10 confirm: confirmation of inhibitors of human ADAM10; inhibition, % at 6.95 µM; ADAM10 QFRET peptide cleavage, EDANS fluorescence; shares compounds with ADAM10 inh; actives 1% (n = 2,100); AID 743208;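 active = inhibition above about 20% chosen separately for each screening run, limit read from the data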;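 also: 0% = DMSO wells and 100% = marimastat wells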
ADAM17 counter: counter-screen for ADAM10 exosite inhibitors: inhibitors of human ADAM17 | shares compounds with ADAM10 inh | ADAM17 QFRET peptide cleavage, EDANS fluorescence | inhibition, % at 6.95 µM | actives 0.5% (n = 2,100) | AID 743214;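 active = mean triplicate inhibition above the solvent-only control wells' mean plus 3 SD, cut at about 12% in these data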;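 also: 0% = DMSO wells and 100% = marimastat wells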
ADAM10 counter: ADAM10 inhibition, counter-screen for ADAM17 exosite hits; shares compounds with ADAM17 inh; actives 47% (n = 2,900); recombinant ADAM10, EDANS/DABCYL FRET peptide cleavage, 3 h; inhibition, % at 6.95 µM;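 active = mean inhibition over the triplicate runs exceeds the activity threshold set in the earlier primary screen, cut at about 20% in these data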;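 also: 0% = DMSO wells and 100% = marimastat wells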
ADAM17 confirm: human ADAM17 inhibition, confirmation; actives 65% (n = 2,900); inhibition, % at 6.95 µM; AID 743257; recombinant ADAM17, EDANS/DABCYL QFRET peptide cleavage; shares compounds with ADAM17 inh;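 active = mean inhibition across replicates above the hit cutoff set in the primary screen, cut at about 8.5% in these data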;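 also: 0% = DMSO wells and 100% = marimastat wells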
* = called active by the depositor; i = inactive; nt = not tested or not shown.

SMILES	ADAM10 inh	GC-B act	GC-A act	ADAM17 inh	ADAM10 confirm	ADAM17 counter	ADAM10 counter	ADAM17 confirm
C/C(=N\N=C(/N)SC1CC(=O)N(c2ccc(Br)cc2)C1=O)c1cccs1 (centres undefined)	24*	nt	nt	12*	5	2	20	20*
c1ccc(C2CC(c3ccccc3)n3ncnc3N2)cc1 (centres undefined)	-8	-2	3	-4	nt	nt	nt	nt
Cc1ccc(NC(=O)O/N=C/c2ccc(Br)cc2)cc1	0	-2	9	-1	nt	nt	nt	nt
Cc1ccc(-n2c(Cc3cccs3)nnc2SCC(=O)Nc2cccc3ccccc23)cc1	26*	-12	-12	11*	8	2	16	8
Cc1cc(C2(c3ccc(O)c(C)c3)OC(=O)c3ccccc32)ccc1O	9	0	-7	11*	nt	nt	18	11*
Cc1nc(Nc2ccc(C(=O)O)cc2)nc(Nc2ccc(C(=O)O)cc2)c1[N+](=O)[O-]	0	11	11	0	nt	nt	nt	nt
COc1cccc(Nc2ncccc2C(=O)Nc2ccccc2)c1	29*	-9	3	19*	2	1	11	8
CC(=O)Nc1ccc(N(CC(O)Cn2c3ccccc3c3ccccc32)S(=O)(=O)c2ccc(C)cc2)cc1 (centres undefined)	29*	-7	-9	10*	10	4	41*	23*
COC(=O)c1ccc2c(=O)[nH]c(COC(=O)c3c(-c4ccccc4Cl)noc3C)nc2c1	-22	-12	3	-14	nt	nt	nt	nt
COc1ccccc1/C(C)=N/Oc1cc(N)cc([N+](=O)[O-])c1	27*	0	0	15*	4	2	14	9.8*
CCc1ccccc1NCC(=O)Nc1ccc(Cl)c(C(F)(F)F)c1	35*	1	3	17*	6	3	40*	19*
CCC(C(=O)NCc1ccco1)N(C(=O)CNS(=O)(=O)c1ccccc1)C1CCCCC1 (centres undefined)	-7	-4	-5	-1	nt	nt	nt	nt
C=CCn1c(N)c(C(=O)NCC2CCCO2)c2nc3ccccc3nc21 (centres undefined)	i	19	32	i	nt	nt	nt	nt
COc1ccccc1NC(=O)N(C)C[C@@H]1OCc2cnnn2CCCC(=O)N([C@@H](C)CO)C[C@@H]1C	-3	-1	2	-1	nt	nt	nt	nt
O=C(Nc1ccc(Nc2ccccc2)cc1)c1cc([N+](=O)[O-])ccc1Cl	9	-1	-5	6	nt	nt	nt	nt
NNC(=O)Cn1nc(-c2ccccc2)c2ccccc2c1=O	1	1	-1	2	nt	nt	nt	nt
COc1ccc(CCNC(=O)CNS(=O)(=O)c2ccc(Br)cc2)cc1	-1	-4	2	-1	nt	nt	nt	nt
COC(=O)C(C#N)(CCC(=O)c1ccccc1)CCC(=O)c1ccccc1	-12	-3	4	-5	nt	nt	nt	nt
CC1CCN(c2ccc(C(=O)NCc3ccco3)cc2[N+](=O)[O-])CC1	23*	-2	4	9.0*	1	1	8	7
O=C(COc1ccc(Cl)cc1)Nc1nc(-c2cccs2)cs1	23*	4	5	9.7*	2	2	12	5
O=C(c1cc(COc2cccc(C(F)(F)F)c2)on1)N1CCC(c2ccccc2)CC1	26*	0	-3	12*	5	2	35*	20*
O=C(Nc1cccc2ccccc12)NC1CCCCC1O (centres undefined)	-22	2	5	-6	nt	nt	nt	nt
CCCCCCn1c(=O)n2n(c1=O)[C@@H]1CN(S(=O)(=O)c3ccc(C)cc3)C[C@]1(O)[C@@H](OC(=O)NC1CC1)C2	3	-2	1	1	nt	nt	nt	nt
O=C(Cc1cccc(NC(=O)C2CCN(C(=O)C3CC3)CC2)c1)Nc1cccc(C(=O)N2CCCC2)c1	8	2	-2	7	nt	nt	nt	nt
Cc1cccc(OCCNC(=O)c2cccc(Oc3ccc(C(F)(F)F)cc3[N+](=O)[O-])c2)c1	32*	1	1	14*	11	4	34*	18*
SMILES	ADAM10 inh	GC-B act	GC-A act	ADAM17 inh	ADAM10 confirm	ADAM17 counter	ADAM10 counter	ADAM17 confirm
Cc1ccc(Nc2nc(N)nc(CSc3nc4ccccc4s3)n2)cc1	29*	-2	0	13*	11	4	43*	25*
CC(C)(C)c1ccc(OCCC(=O)Nc2cccc(S(=O)(=O)N3CCCC3)c2)cc1	22*	2	0	8.9*	10	3	37*	23*
CCN(CC)S(=O)(=O)c1ccc(=O)n(CC(=O)N2Cc3ccccc3CC2C(N)=O)c1 (centres undefined)	0	-4	2	-7	nt	nt	nt	nt
CC(=O)OCC(=O)[C@@]1(O)CC[C@H]2[C@@H]3CCC4=CC(=O)CC[C@]4(C)[C@H]3[C@@H](O)C[C@@]21C	9	2	2	1	nt	nt	nt	nt
O=C(CSc1nnc(Cc2cccs2)n1-c1ccc(Cl)cc1)Nc1ccc(OCc2ccccc2)cc1	26*	0	-4	14*	13	3	23*	16*
O=C(NCc1ccc(F)c(F)c1)C1C2C=CC3(CN(Cc4ccccc4)C(=O)C13)O2 (centres undefined)	-5	-2	1	0	nt	nt	nt	nt
Cn1nc(C(C)(C)C)cc1C(=O)N1CCCCC1c1cc(C(=O)Nc2ccc(F)c(Cl)c2)no1 (centres undefined)	20*	1	-4	12*	5	2	20*	12*
O=C(c1ccc(C(F)(F)F)cc1)N1CCC(=O)N([C@H](COCc2ccc(C(F)(F)F)cc2)Cc2ccccc2)CC1	28*	-4	0	12*	8	2	28*	16*
COc1ccccc1N(C)S(=O)(=O)c1ccc(C(=O)NNC(=O)c2ccccc2O)cc1	22*	3	-3	9.0*	6	3	19	12*
Cc1cc(C)nc(SCc2ccc(C(=O)N/N=C/c3cccc(O)c3O)cc2)n1	19	5	-10	5	nt	nt	nt	nt
CCCCCC(=O)N1C[C@H](O)[C@@H](n2cc(-c3ccc(F)cc3)nn2)C[C@@H]1c1ccc(Cl)cc1	6	-1	-4	2	nt	nt	nt	nt
CCO[C@@H]1OC(C(=O)NCc2ccccc2)=C[C@H](c2ccc(Br)cc2)[C@H]1CCCO	12	-4	0	3	nt	nt	nt	nt
O=C(OCC(=O)N1CCCc2ccccc21)c1cc(S(=O)(=O)N2CCOCC2)ccc1O	-119	7	-1	-29	nt	nt	nt	nt
CC(O)(c1ccc(F)c(F)c1)c1nc(-c2cccc(C(F)(F)F)c2)cs1 (centres undefined)	26*	5	-3	11*	11	3	33*	17*
